This passage reports binding signal results from article PMC10726135, “HNF4α isoforms regulate the circadian balance between carbohydrate and lipid metabolism in the liver”.

Whole data set: some 18,000 sequences, median “log2 normalized intensity” near 0.36, cut for the highest 2% near 7.3. Only a selection was taken, and the highest values are over-represented in it overall.

The target of the assay is T1, HNF4alpha8 (COS-7 nuclear extract) (Homo sapiens, UniProt P41235-5 1-452).
T1 sequence: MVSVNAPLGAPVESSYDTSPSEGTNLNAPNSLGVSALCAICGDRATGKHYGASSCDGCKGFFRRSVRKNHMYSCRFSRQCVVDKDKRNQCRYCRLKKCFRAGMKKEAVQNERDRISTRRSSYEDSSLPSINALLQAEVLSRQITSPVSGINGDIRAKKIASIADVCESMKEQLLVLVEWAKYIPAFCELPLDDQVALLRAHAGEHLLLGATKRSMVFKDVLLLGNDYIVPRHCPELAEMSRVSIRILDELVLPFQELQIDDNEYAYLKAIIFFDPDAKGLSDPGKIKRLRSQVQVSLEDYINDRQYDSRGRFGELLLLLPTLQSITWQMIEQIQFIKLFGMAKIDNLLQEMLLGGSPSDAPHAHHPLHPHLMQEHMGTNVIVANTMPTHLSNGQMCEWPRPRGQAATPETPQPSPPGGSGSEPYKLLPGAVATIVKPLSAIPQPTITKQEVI
In words: protein-binding microarray; COS-7 nuclear extract on double-stranded Agilent 4x180k PBM; binding buffer, salt, pH and temperature not given in the material; high values mean tight binding. The settings on record: chain copies: 2; label: 3' end of strand 1 on the slide; dsDNA, one strand shown. The essentials: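 Double-stranded oligonucleotides of ~60 nt, representing ~44,000 test sequences in quadruplicate, made up a custom Agilent SurePrint G3 4x180k array. Nuclear extracts from COS-7 cells transiently transfected by CaPO4 with a human HNF4α isoform expression vector were applied, and bound HNF4α was imaged at 2-µm resolution on an Agilent G2565CA scanner. Binding signal refers to the background-corrected, normalized gProcessedSignal output of Agilent software.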
As for “GAGCACTCATTCCTATTCGGTGCTGACCTTGCCTAGGGAGATTAGAGTATCGGTCGA”, the binding signal was found to be 3.97 log2 normalized intensity. “CTTTAGCACCTTCATCCAAAGATGACCTTTGCCTAGGGAGATTAGAGTATCGGTCGA”: the binding signal is 8.24 log2 normalized intensity. For “CCAGTGAGACCCATTTTGGACTTTGACCTCGCCTAGGGAGATTAGAGTATCGGTCGA” the value was 11.8 log2 normalized intensity; for “ATCCCCTCCTGGACTTTGGTCTCATGGGCCGCCTAGGGAGATTAGAGTATCGGTCGA”, 7.4 log2 normalized intensity.

Turning to “ATCTCATCCTGTGACCAAGAATGTCTAACCGCCTAGGGAGATTAGAGTATCGGTCGA”, the binding signal is -0.428 log2 normalized intensity. Then “GTCTTATCTACCTGGCTTGTTTGCAAAGCAGCCTAGGGAGATTAGAGTATCGGTCGA”, with 0.749 log2 normalized intensity; and “TACATTTTGCTCTGTTGTGTCAAAGGTCACGCCTAGGGAGATTAGAGTATCGGTCGA”, with 7 log2 normalized intensity; and “ATGCTGGTCTCCTTGCCCCACCCCCCACCCGCCTAGGGAGATTAGAGTATCGGTCGA”, with 7.48 log2 normalized intensity. For “CAGTGAGGATGTGTGCTCGAGGTGGACTTTGCCTAGGGAGATTAGAGTATCGGTCGA” the value was 7.48 log2 normalized intensity; for “TTGGACAGGGTGACGTCATTGGAAATCCGAGCCTAGGGAGATTAGAGTATCGGTCGA”, 0.187 log2 normalized intensity; for “TAAACCTGTTTGGTATCTACTCGGCAAAACGCCTAGGGAGATTAGAGTATCGGTCGA”, 1.28 log2 normalized intensity. Then “AGGGGTTACTAGTGAGTTGGACTTTGGACCGCCTAGGGAGATTAGAGTATCGGTCGA”, with 11.6 log2 normalized intensity.

With “CTTGTGTAATAACGAGACCTTAGCCCTGAAGCCTAGGGAGATTAGAGTATCGGTCGA”, the binding signal was -0.451 log2 normalized intensity. Take “GGACTTTGGGCTGTGTTTTGCCCCTGCAGAGCCTAGGGAGATTAGAGTATCGGTCGA”: the binding signal turned out to be 4.12 log2 normalized intensity. Turning to “GAATAATCCCCTCCTGGACTTTGGTCTCATGCCTAGGGAGATTAGAGTATCGGTCGA”, the binding signal was found to be 8 log2 normalized intensity. Then “CAAAATATCTCACTCCCACACTGGTAACCTGCCTAGGGAGATTAGAGTATCGGTCGA”, with 0.32 log2 normalized intensity. Consider “TACTGGTTGAATGGACGGACAGGTAACGTAGCCTAGGGAGATTAGAGTATCGGTCGA”, for which the binding signal came out at 0.899 log2 normalized intensity. For “GCCACATCCCCCACACCGAGATAGTAGAGAGCCTAGGGAGATTAGAGTATCGGTCGA” the value was 3.27 log2 normalized intensity. For “CAGAGGACAGGTTTCCTGAGTTACAGATAAGCCTAGGGAGATTAGAGTATCGGTCGA” the value was -0.778 log2 normalized intensity. In the case of “GGAGTGTGGGGTGGTGTCAGGAGTACAGGTGCCTAGGGAGATTAGAGTATCGGTCGA”, the binding signal turned out to be 1.12 log2 normalized intensity. Then “AAACATCAAGGAAGAGAACTCCCTATCCCCGCCTAGGGAGATTAGAGTATCGGTCGA”, with 1.36 log2 normalized intensity. Then “AAAGTCCATATTCTTTGTTTGGATGCCAAAGCCTAGGGAGATTAGAGTATCGGTCGA”, with 2.25 log2 normalized intensity; and “TGCCCTTTGGCCCCCAGAGCCCCGTGTCTCGCCTAGGGAGATTAGAGTATCGGTCGA”, with 5.63 log2 normalized intensity.

With “CTGGAGTCCAAAGGTCAGCAAGCCTGGAGTGCCTAGGGAGATTAGAGTATCGGTCGA”, the binding signal stood at 7.44 log2 normalized intensity. Consider “ATATAAAAACTAACCATACTGAGTGTTGGTGCCTAGGGAGATTAGAGTATCGGTCGA”, for which the binding signal was -0.252 log2 normalized intensity.

Turning to “GGGTCATGGAGCTGGAGGGCAAAGGTCAGAGCCTAGGGAGATTAGAGTATCGGTCGA”, the binding signal was found to be 8.54 log2 normalized intensity. For “AAGTTCATGGAAAGTTTCACTTTCTCTTATGCCTAGGGAGATTAGAGTATCGGTCGA” the value was 0.0777 log2 normalized intensity. As for “AGATTCGGTGAGGGATTGTTTAGGTACAAAGCCTAGGGAGATTAGAGTATCGGTCGA”, the binding signal stood at 1.25 log2 normalized intensity. For “TCCCTTTGATATTTATCAAGATGAACTTTGGCCTAGGGAGATTAGAGTATCGGTCGA” the value was 5.51 log2 normalized intensity. Then “CTTTGGAACCTGCCCTCTGTCCCATGGTGTGCCTAGGGAGATTAGAGTATCGGTCGA”, with 2.85 log2 normalized intensity; and “AAATCATGGATCTGTGCTCAGATCCTGCTCGCCTAGGGAGATTAGAGTATCGGTCGA”, with -0.984 log2 normalized intensity; and “TAGACATAGGTTATAAACTTGTTTGGGATTGCCTAGGGAGATTAGAGTATCGGTCGA”, with 0.308 log2 normalized intensity. For “GCAAACCTGCCCTTTGCTCCAGAGGAAGATGCCTAGGGAGATTAGAGTATCGGTCGA” the value was 3.81 log2 normalized intensity.

Turning to “TTTCTGTTTGTCTTACTGTGTTGTCGTATTGCCTAGGGAGATTAGAGTATCGGTCGA”, the binding signal was 2.11 log2 normalized intensity.

On to “TACCTTTCCTGCATTAACATCAACATGGACGCCTAGGGAGATTAGAGTATCGGTCGA”, for which the binding signal was 2.03 log2 normalized intensity.

As for “AGAGCGATCAAAGGTCACAGAGACCACAGGGCCTAGGGAGATTAGAGTATCGGTCGA”, the binding signal turned out to be 5.89 log2 normalized intensity. In the case of “TACTCATGTGGTCCTAAGACTAACCTTTGAGCCTAGGGAGATTAGAGTATCGGTCGA”, the binding signal stood at 7.11 log2 normalized intensity. Take “TCTTGTCCTTCCCCTTTTGTGTTTGTCCCTGCCTAGGGAGATTAGAGTATCGGTCGA”: the binding signal came to 3.03 log2 normalized intensity. As for “CTCTTTAGGCTGGACTCTGACCCATTCCTTGCCTAGGGAGATTAGAGTATCGGTCGA”, the binding signal is 5.82 log2 normalized intensity. For “CACATTCCTAGACCTTTGACCTTTATACCTGCCTAGGGAGATTAGAGTATCGGTCGA” the value was 8.55 log2 normalized intensity; for “ACCGACCTTTGGTTCCTGAACTCAAACCCCGCCTAGGGAGATTAGAGTATCGGTCGA”, 3.35 log2 normalized intensity.

Take “CAGTTTGACCTTTGCATTCTTACCCAAGCCGCCTAGGGAGATTAGAGTATCGGTCGA”: the binding signal was 5.1 log2 normalized intensity.

For “AGCATGGAGAAAATTCTGGACCTTCTTATCGCCTAGGGAGATTAGAGTATCGGTCGA”, the binding signal was 1.59 log2 normalized intensity. For “GAGTCTGTTGTCTAACATTTTTGACCTTCAGCCTAGGGAGATTAGAGTATCGGTCGA” the value was 4.68 log2 normalized intensity; for “TTACAGTGTGAATCTCCAACAAGGCAGGAGGCCTAGGGAGATTAGAGTATCGGTCGA”, -0.531 log2 normalized intensity.
